# Measured values published in the supplement of paper PMC13380429.
# Columns and labels:
# [1] = test system: Vero E6 infected with SARS-CoV-2; experiment: morphology score (similarity to uninfected cells); higher = more like uninfected cells; details: 24 h
# [2] = test system: Vero E6 infected with SARS-CoV-2; experiment: SARS-CoV-2 infection rate relative to infected DMSO; higher = more infection, active = 60 or less; details: 24 h
structure (smiles),measurement,setting,value
COc1cc2c(cc1OC)CN(CCc1ccc(NC(=O)c3cc(OC)c(OC)cc3NC(=O)c3cnc4ccccc4c3)cc1)CC2 [tariquidar] (10 µM),morphology score,[1],-0.0369
same,SARS-CoV-2 infection rate,[2],108% (inactive)
c1cncc(CN2CCC(n3ncc4c(N5CCOCC5)nc(-c5ccc6[nH]ccc6c5)nc43)CC2)c1 (0.833333 µM),morphology score,[1],0.491
same,SARS-CoV-2 infection rate,[2],69% (inactive)
CC(C)Oc1ccc(-c2nc(-c3cccc4c3CC[C@@H]4NCCO)no2)cc1C#N [ozanimod] (0.833333 µM),morphology score,[1],0.262
same,SARS-CoV-2 infection rate,[2],101% (inactive)
Cc1onc(-c2ccccc2)c1C(=O)N[C@@H]1C(=O)N2[C@@H]1SC(C)(C)[C@@H]2C(=O)O [oxacillin] (10 µM),morphology score,[1],-0.00627
same,SARS-CoV-2 infection rate,[2],110% (inactive)
CC(=O)O[C@@H]1CC[C@@]2(C)[C@@H](CC[C@]3(C)[C@@H]2C(=O)C=C2[C@@H]4[C@@H](C)[C@H](C)CC[C@]4(C)CC[C@]23C)[C@@]1(C)C(=O)O [acetyl-11-keto-beta-boswellic-acid] (10 µM),morphology score,[1],0.104
same,SARS-CoV-2 infection rate,[2],105% (inactive)
CCCCCCCCCCCCCCCCNc1ccc(C(=O)O)cc1 [cetaben] (10 µM),morphology score,[1],0.21
same,SARS-CoV-2 infection rate,[2],91.5% (inactive)
COc1ccc(C2CNC(=O)NC2)cc1O[C@H]1C[C@@H]2CC[C@H]1C2 [atizoram] (10 µM),morphology score,[1],0.369
same,SARS-CoV-2 infection rate,[2],93.5% (inactive)
C[C@@H](N[C@H]1CCCC[C@@H]1NC(=O)c1ccc(Cl)cc1)c1cccc2ccccc12 [Calhex-231] (10 µM),morphology score,[1],0.134
same,SARS-CoV-2 infection rate,[2],91.5% (inactive)
O=C1Nc2ccccc2/C1=C1/Nc2ccccc2C1=O [indirubin] (10 µM),morphology score,[1],0.173
same,SARS-CoV-2 infection rate,[2],99% (inactive)
CCn1c(-c2nonc2N)nc2c(C#CC(C)(C)O)ncc(OC[C@H]3CCCNC3)c21 (10 µM),morphology score,[1],0.337
same,SARS-CoV-2 infection rate,[2],105% (inactive)
Nc1cc(C(Cl)=C(Cl)Cl)c(S(N)(=O)=O)cc1S(N)(=O)=O [clorsulon] (10 µM),morphology score,[1],0.206
same,SARS-CoV-2 infection rate,[2],98% (inactive)
CC(C)c1nc(CN(C)C(=O)N[C@H](C(=O)N[C@@H](Cc2ccccc2)C[C@H](O)[C@H](Cc2ccccc2)NC(=O)OCc2cncs2)C(C)C)cs1 [Ritonavir] (10 µM),morphology score,[1],0.0318
same,SARS-CoV-2 infection rate,[2],95% (inactive)
CN1C(=O)CN=C(c2ccccc2)c2cc(Cl)ccc21 [diazepam] (10 µM),morphology score,[1],0.0883
same,SARS-CoV-2 infection rate,[2],108% (inactive)
CC(C)C(=O)Nc1ncc(-c2cc(C(F)F)nn2-c2c(Cl)cccc2Cl)s1 (10 µM),morphology score,[1],-0.133
same,SARS-CoV-2 infection rate,[2],108% (inactive)
O=C(O)COc1ccc(/C=C2\SC(=O)NC2=O)cc1 (10 µM),morphology score,[1],0.0392
same,SARS-CoV-2 infection rate,[2],97% (inactive)
CCOCOC[C@H](C[C@H](C)C(=O)NO)NC(=O)c1ccc(Oc2ccccc2)cc1 (10 µM),morphology score,[1],0.131
same,SARS-CoV-2 infection rate,[2],98.5% (inactive)
CC[C@]1(O)C[C@H]2CN(CCc3c([nH]c4ccccc34)[C@@](C(=O)OC)(c3cc4c(cc3OC)N(C=O)[C@H]3[C@@](O)(C(=O)OC)[C@H](OC(C)=O)[C@]5(CC)C=CCN6CC[C@]43[C@@H]65)C2)C1 [Vincristine (sulfate)] (10 µM),morphology score,[1],-0.036
same,SARS-CoV-2 infection rate,[2],101% (inactive)
CN(CCOc1ccc(-c2ccc3c(c2)OCO3)cc1C(C)(C)C)CC(=O)O (10 µM),morphology score,[1],-0.0713
same,SARS-CoV-2 infection rate,[2],102% (inactive)
COc1ccc(Cl)cc1NC(=O)Nc1cc(C)nc2ccccc12 (10 µM),morphology score,[1],0.148
same,SARS-CoV-2 infection rate,[2],96.5% (inactive)
COc1ccc([C@@H]2CC(=O)c3c(O)cc(O[C@@H]4O[C@H](CO[C@@H]5O[C@@H](C)[C@H](O)[C@@H](O)[C@H]5O)[C@@H](O)[C@H](O)[C@H]4O)cc3O2)cc1O [hesperidin] (10 µM),morphology score,[1],-0.132
same,SARS-CoV-2 infection rate,[2],108% (inactive)
Cc1c(N)cccc1Cn1ccc(OCCc2cccs2)cc1=O (10 µM),morphology score,[1],0.0738
same,SARS-CoV-2 infection rate,[2],102% (inactive)
Cc1cccc(Nc2ccccc2C(=O)O)c1C [mefenamic-acid] (10 µM),morphology score,[1],0.0628
same,SARS-CoV-2 infection rate,[2],99.5% (inactive)
C[C@]12CC[C@@H]3c4ccc(O)cc4C[C@@H](CCCCCCCCC[S+]([O-])CCCC(F)(F)C(F)(F)F)[C@H]3[C@@H]1CC[C@@H]2O (stereo partly drawn) [fulvestrant] (10 µM),morphology score,[1],-0.187
same,SARS-CoV-2 infection rate,[2],110% (inactive)
OC(CCCN1CCCCC1)(c1ccccc1)c1ccccc1 [diphenidol] (10 µM),morphology score,[1],-0.109
same,SARS-CoV-2 infection rate,[2],104% (inactive)
NC(=O)OCC(O)COc1ccc(Cl)cc1 (stereo not drawn) [chlorphensin-carbamate] (10 µM),morphology score,[1],-0.0129
same,SARS-CoV-2 infection rate,[2],112% (inactive)
Nc1ncnc2[nH]nc(Nc3ccc(F)cc3)c12 (0.833333 µM),morphology score,[1],-0.00281
same,SARS-CoV-2 infection rate,[2],95.5% (inactive)
Cn1c(CNc2ccc(C(=N)N)cc2)nc2cc(C(=O)N(CCC(=O)O)c3ccccn3)ccc21 [dabigatran] (10 µM),morphology score,[1],0.269
same,SARS-CoV-2 infection rate,[2],96% (inactive)
O=C(c1ccc(C(=O)N2CCC(N3CCCC3)CC2)c(Nc2ccccc2)c1)N1CCC(N2CCCC2)CC1 (10 µM),morphology score,[1],-0.0106
same,SARS-CoV-2 infection rate,[2],114% (inactive)
C#Cc1cncc([C@@H]2CCCN2C)c1 [altinicline] (10 µM),morphology score,[1],0.0585
same,SARS-CoV-2 infection rate,[2],98.5% (inactive)
CN1CCCCC1CCN1c2ccccc2Sc2ccc([S+](C)[O-])cc21 (stereo not drawn) [mesoridazine] (10 µM),morphology score,[1],0.323
same,SARS-CoV-2 infection rate,[2],91% (inactive)
Cn1c(COc2ccc(CC3SC(=O)NC3=O)cc2)nc2ccccc2c1=O (stereo not drawn) [balaglitazone] (10 µM),morphology score,[1],-0.114
same,SARS-CoV-2 infection rate,[2],111% (inactive)
Cc1nc(-c2cccnc2)sc1C(=O)Nc1ccccc1-c1cn2c(CN3CCOCC3)csc2n1 (10 µM),morphology score,[1],0.215
same,SARS-CoV-2 infection rate,[2],98% (inactive)
OC(c1ccccc1)C1CCN(CCc2ccccc2)CC1 (stereo not drawn) (10 µM),morphology score,[1],-0.103
same,SARS-CoV-2 infection rate,[2],106% (inactive)
O=C(O)/C=C/c1ccc(-c2ccc(O)c(C34CC5CC(CC(C5)C3)C4)c2)cc1 [adarotene] (10 µM),morphology score,[1],0.00299
same,SARS-CoV-2 infection rate,[2],100% (inactive)
COc1cc2c(CCNC(C)=O)c[nH]c2cc1Cl [6-chloromelatonin] (10 µM),morphology score,[1],0.0228
same,SARS-CoV-2 infection rate,[2],104% (inactive)
Cc1cc(C)n(-c2cccc([C@H](CC(=O)O)CN3CC[C@@H](CCc4ccc5c(n4)NCCC5)C3)c2)n1 [integrin-antagonist-1] (10 µM),morphology score,[1],-0.102
same,SARS-CoV-2 infection rate,[2],111% (inactive)
CCOc1nc2cccc(C(=O)O)c2n1Cc1ccc(-c2ccccc2-c2noc(=O)[nH]2)cc1 [azilsartan] (10 µM),morphology score,[1],0.0851
same,SARS-CoV-2 infection rate,[2],109% (inactive)
CCCCCN(C)CCC(O)(P(=O)(O)O)P(=O)(O)O [ibandronate] (10 µM),morphology score,[1],-0.0259
same,SARS-CoV-2 infection rate,[2],111% (inactive)
COC(=O)[C@@H](N)CS [mecysteine] (10 µM),morphology score,[1],-0.052
same,SARS-CoV-2 infection rate,[2],112% (inactive)
COc1cc(C[C@H]2C(=O)OC[C@@H]2Cc2ccc(OC)c(OC)c2)ccc1O [arctigenin] (10 µM),morphology score,[1],0.0564
same,SARS-CoV-2 infection rate,[2],108% (inactive)
COc1ccc(N2CCOCC2)c2sc(NC(=O)N3CCC(C)(O)CC3)nc12 [tozadenant] (10 µM),morphology score,[1],0.275
same,SARS-CoV-2 infection rate,[2],97% (inactive)
c1ccc2c(CCNc3ccc(Nc4ccncc4)cc3)c[nH]c2c1 [serdemetan] (10 µM),morphology score,[1],0.933
same,SARS-CoV-2 infection rate,[2],37.5% (active)
NCCCC[C@H](NC(=O)[C@@H](Cc1cc(Br)c(O)c(Br)c1)NC(=O)N1CCC(N2Cc3ccccc3NC2=O)CC1)C(=O)N1CCN(c2ccncc2)CC1 (10 µM),morphology score,[1],0.0352
same,SARS-CoV-2 infection rate,[2],110% (inactive)
CS(=O)(=O)Nc1ccc(Cc2noc(-c3ccc4[nH]cc(CCN)c4c3)n2)cc1 (10 µM),morphology score,[1],0.141
same,SARS-CoV-2 infection rate,[2],103% (inactive)
c1nc2c(NC3CCCCC3)nc(Nc3ccc(N4CCOCC4)cc3)nc2[nH]1 [reversine] (10 µM),morphology score,[1],-0.11
same,SARS-CoV-2 infection rate,[2],106% (inactive)
C[C@H]1CCc2c(cc(Br)c(F)c2Br)N1C=O (10 µM),morphology score,[1],0.0995
same,SARS-CoV-2 infection rate,[2],94.5% (inactive)
CCCC(CCC)C(=O)Nc1ccn([C@@H]2O[C@H](CO)[C@@H](O)C2(F)F)c(=O)n1 (0.833333 µM),morphology score,[1],0.0484
same,SARS-CoV-2 infection rate,[2],100% (inactive)
CCOC1O[C@H]([C@@H](COCc2ccccc2)OCc2ccccc2)[C@H](OCc2ccccc2)[C@H]1O (stereo partly drawn) [tribenoside] (10 µM),morphology score,[1],-0.0493
same,SARS-CoV-2 infection rate,[2],102% (inactive)
CCCn1c(=O)[nH]c2nc(-c3ccc(S(=O)(=O)O)cc3)[nH]c2c1=O (10 µM),morphology score,[1],0.179
same,SARS-CoV-2 infection rate,[2],105% (inactive)
O=c1ncccn1[C@@H]1O[C@H](CO)[C@@H](O)[C@H]1O [zebularine] (10 µM),morphology score,[1],0.0754
same,SARS-CoV-2 infection rate,[2],104% (inactive)
CN1CCN(C2=Cc3ccccc3Oc3ccc(Cl)cc32)CC1 (10 µM),morphology score,[1],0.217
same,SARS-CoV-2 infection rate,[2],106% (inactive)
CC(=O)Nc1ccc(S(=O)(=O)c2ccc(NC(C)=O)cc2)cc1 [acedapsone] (10 µM),morphology score,[1],0.233
same,SARS-CoV-2 infection rate,[2],98% (inactive)
CCc1c(C(=O)C(N)=O)c2c(OCC(=O)O)cccc2n1Cc1ccccc1 [varespladib] (10 µM),morphology score,[1],0.0669
same,SARS-CoV-2 infection rate,[2],108% (inactive)
COc1cccc(C(=O)CCN[C@@H](C)[C@H](O)c2ccccc2)c1 [oxyfedrine] (10 µM),morphology score,[1],0.217
same,SARS-CoV-2 infection rate,[2],102% (inactive)
COC(=O)[C@H](c1ccccc1Cl)N1CCc2sccc2C1 [clopidogrel] (10 µM),morphology score,[1],0.229
same,SARS-CoV-2 infection rate,[2],99% (inactive)
COc1cc2c(cc1-c1c(C)noc1C)ncc1[nH]c(=O)n([C@H](C)c3ccccn3)c12 (10 µM),morphology score,[1],-0.154
same,SARS-CoV-2 infection rate,[2],112% (inactive)
Cn1cccc1/C=C1\C(=O)NC(=O)c2ccccc21 (0.833333 µM),morphology score,[1],0.0943
same,SARS-CoV-2 infection rate,[2],100% (inactive)
O=C/C=C/c1ccccc1 [cinnamaldehyde] (10 µM),morphology score,[1],-0.0291
same,SARS-CoV-2 infection rate,[2],104% (inactive)
CCOCCn1c(N2CCCN(C)CC2)nc2ccccc21 [emedastine] (10 µM),morphology score,[1],0.137
same,SARS-CoV-2 infection rate,[2],100% (inactive)
